# Laboratory results from the supplement of paper PMC8728848.
# The full list was thinned out, with the strongest signals kept by preference.
# B1: Epa1to9 (Candida glabrata) (protein)
# chain: MGSSHHHHHHSSGLVPRGSHMTSSNDISLASKDPTTFPLGCSPDITTPKKGLSMELYSYDFRKKGSYPCWDAAYLDPNYPRTGYKSHRLLAKVDGVTGNINFYYHATKGCTPQLGHLPASYNYPKPLTMTNFTMLLYGYFRPKVTGFHTFTISADDLLFVNFGAGNAFDCCRRDSSADHFGNYQAYAIWGSKTAKDELTVHLDAGVYYPIRLFYNNRDYHGALSFTFKTESNENTVSDFSEYFFSLDDTEEGCPGLISYD
# Legend:
# Experiment in all cases: glycan array binding signal (z-score within array); higher = stronger binding
# Conditions in all cases: glycan notation: IUPAC condensed, linker removed
# [1] = target: Fuc(a1-2)Gal(b1-3)GlcNAc(b1-3)Gal(b1-4)Glc
# In short: (§1)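 From the Consortium for Functional Glycomics database, 3228 arrays were curated, keeping only those whose protein sequence was available. Binding is given as a within-array Z-score averaged across arrays sharing a protein sequence and across linkers. Negative Z-scores can be read as non-binding.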
# Fuc(a1-2)Gal(b1-4)Glc = target: Fuc(a1-2)Gal(b1-4)Glc
# In short: as §1
# [2] = target: Fuc(a1-2)Gal(b1-4)GlcNAc(b1-3)GalNAc
# In short: as §1
# [3] = target: Fuc(a1-2)Gal6S(b1-3)GlcNAc
# In short: as §1
# [4] = target: Fuc(a1-2)[Gal(a1-3)]Gal(b1-4)[Fuc(a1-3)]GlcNAc
# In short: as §1
# [5] = target: Fuc(a1-2)[GalNAc(a1-3)]Gal(b1-3)GalNAc(b1-3)Gal(a1-4)Gal(b1-4)Glc
# In short: as §1
# [6] = target: Fuc(a1-2)[GalNAc(a1-3)]Gal(b1-4)GlcNAc(b1-2)Man(a1-3)[Fuc(a1-2)[GalNAc(a1-3)]Gal(b1-4)GlcNAc(b1-2)Man(a1-6)]Man(b1-4)GlcNAc(b1-4)GlcNAc
# In short: as §1
# [7] = target: Fuc(a1-3)[Gal(b1-4)]GlcNAc(b1-3)GalNAc
# In short: as §1
# [8] = target: Gal(a1-3)Gal(b1-4)GlcNAc(b1-2)Man
# In short: as §1
# Gal(a1-4)GlcNAc = target: Gal(a1-4)GlcNAc
# In short: as §1
# Gal(b1-3)Gal(b1-4)GlcNAc = target: Gal(b1-3)Gal(b1-4)GlcNAc
# In short: as §1
# Gal(b1-3)GalNAc(b1-3)Gal = target: Gal(b1-3)GalNAc(b1-3)Gal
# In short: as §1
# [9] = target: Gal(b1-3)GalNAc(b1-4)Gal(b1-4)Glc
# In short: as §1
# [10] = target: Gal(b1-3)GalNAc(b1-4)[Neu5Ac(a2-3)]Gal(b1-4)Glc
# In short: as §1
# [11] = target: Gal(b1-3)[Neu5Ac(a2-6)]GalNAc
# In short: as §1
# [12] = target: Gal(b1-4)GlcNAc(b1-2)Man(a1-3)[Gal(b1-4)GlcNAc(b1-2)Man(a1-6)]Man(b1-4)GlcNAc(b1-4)GlcNAc
# In short: as §1
# [13] = target: Gal(b1-4)GlcNAc(b1-2)Man(a1-3)[Man(a1-6)]Man(b1-4)GlcNAc(b1-4)GlcNAc
# In short: as §1
# [14] = target: Gal(b1-4)GlcNAc(b1-2)[Gal(b1-4)GlcNAc(b1-6)]Man(a1-6)[Gal(b1-4)GlcNAc(b1-2)Man(a1-3)]Man(b1-4)GlcNAc(b1-4)[Fuc(a1-6)]GlcNAc
# In short: as §1
# [15] = target: Gal(b1-4)GlcNAc(b1-3)Gal(b1-3)GlcNAc
# In short: as §1
# [16] = target: Gal(b1-4)GlcNAc(b1-3)Gal(b1-4)GlcNAc
# In short: as §1
# [17] = target: Gal(b1-4)GlcNAc(b1-3)Gal(b1-4)GlcNAc(b1-3)Gal(b1-4)GlcNAc(b1-3)Gal(b1-4)GlcNAc(b1-3)Gal(b1-4)GlcNAc(b1-2)Man(a1-3)[Gal(b1-4)GlcNAc(b1-3)Gal(b1-4)GlcNAc(b1-3)Gal(b1-4)GlcNAc(b1-3)Gal(b1-4)GlcNAc(b1-3)Gal(b1-4)GlcNAc(b1-2)Man(a1-6)]Man(b1-4)GlcNAc(b1-4)GlcNAc
# In short: as §1
# [18] = target: Gal3S(b1-3)[Fuc(a1-4)]GlcNAc
# In short: as §1
# Gal3S(b1-4)Glc = target: Gal3S(b1-4)Glc
# In short: as §1
# Gal6S(b1-3)GlcNAc6S = target: Gal6S(b1-3)GlcNAc6S
# In short: as §1
# Gal6S(b1-4)Glc = target: Gal6S(b1-4)Glc
# In short: as §1
# Gal6S(b1-4)Glc6S = target: Gal6S(b1-4)Glc6S
# In short: as §1
# Gal6S(b1-4)GlcNAc = target: Gal6S(b1-4)GlcNAc
# In short: as §1
# Gal6S(b1-4)GlcNAc6S = target: Gal6S(b1-4)GlcNAc6S
# In short: as §1
# GalNAc3S(b1-4)GlcNAc3S = target: GalNAc3S(b1-4)GlcNAc3S
# In short: as §1
# GalNAc4S6S(b1-4)GlcNAc = target: GalNAc4S6S(b1-4)GlcNAc
# In short: as §1
# Glc(b1-6)Glc = target: Glc(b1-6)Glc
# In short: as §1
# GlcA(b1-3)Gal = target: GlcA(b1-3)Gal
# In short: as §1
# GlcA(b1-3)GlcNAc = target: GlcA(b1-3)GlcNAc
# In short: as §1
# [19] = target: GlcA3S(b1-3)Gal(b1-4)GlcNAc(b1-3)Gal(b1-4)Glc
# In short: as §1
# [20] = target: GlcNAc(b1-2)Man(a1-3)[GlcNAc(b1-4)][GlcNAc(b1-2)Man(a1-6)]Man(b1-4)GlcNAc(b1-4)[Fuc(a1-6)]GlcNAc
# In short: as §1
# [21] = target: GlcNAc(b1-2)[GlcNAc(b1-4)]Man(a1-3)[GlcNAc(b1-2)Man(a1-6)]Man(b1-4)GlcNAc(b1-4)GlcNAc
# In short: as §1
# [22] = target: GlcNAc(b1-2)[GlcNAc(b1-6)]Man(a1-6)[GlcNAc(b1-2)Man(a1-3)]Man(b1-4)GlcNAc(b1-4)GlcNAc
# In short: as §1
# GlcNAc(b1-3)GalNAc = target: GlcNAc(b1-3)GalNAc
# In short: as §1
# Kdn(a2-3)Gal(b1-3)GalNAc = target: Kdn(a2-3)Gal(b1-3)GalNAc
# In short: as §1
# Man(a1-3)[Man(a1-6)]Man = target: Man(a1-3)[Man(a1-6)]Man
# In short: as §1
# [23] = target: Man(a1-3)[Man(a1-6)]Man(b1-4)GlcNAc(b1-4)[Fuc(a1-6)]GlcNAc
# In short: as §1
# [24] = target: Neu5Ac(a2-3)Gal(b1-3)GlcNAc(b1-2)Man
# In short: as §1
# [25] = target: Neu5Ac(a2-3)Gal(b1-4)GlcNAc(b1-2)Man(a1-3)[Neu5Ac(a2-6)Gal(b1-4)GlcNAc(b1-2)Man(a1-6)]Man(b1-4)GlcNAc(b1-4)GlcNAc
# In short: as §1
# [26] = target: Neu5Ac(a2-3)Gal(b1-4)[Fuc(a1-3)]GlcNAc6S
# In short: as §1
# [27] = target: Neu5Ac(a2-6)Gal(b1-4)GlcNAc(b1-2)Man(a1-3)[Gal(b1-4)GlcNAc(b1-2)Man(a1-6)]Man(b1-4)GlcNAc(b1-4)GlcNAc
# In short: as §1
# [28] = target: Neu5Ac(a2-6)Gal(b1-4)GlcNAc(b1-3)Gal(b1-4)GlcNAc(b1-3)Gal(b1-4)GlcNAc(b1-2)Man(a1-3)[Neu5Ac(a2-6)Gal(b1-4)GlcNAc(b1-3)Gal(b1-4)GlcNAc(b1-3)Gal(b1-4)GlcNAc(b1-2)Man(a1-6)]GalNAc
# In short: as §1
# Neu5Ac(a2-6)GalNAc = target: Neu5Ac(a2-6)GalNAc
# In short: as §1
# Neu5Ac(b2-6)GalNAc = target: Neu5Ac(b2-6)GalNAc
# In short: as §1
# [29] = target: Neu5Gc(a2-8)Neu5Ac(a2-3)Gal(b1-4)GlcNAc
# In short: as §1
binder,measurement,setting,value
B1,glycan array binding signal (z-score),[1],-0.354
same,glycan array binding signal (z-score),Fuc(a1-2)Gal(b1-4)Glc,-0.307
same,glycan array binding signal (z-score),[2],-0.34
same,glycan array binding signal (z-score),[3],0.035
same,glycan array binding signal (z-score),[4],-0.276
same,glycan array binding signal (z-score),[5],-0.349
same,glycan array binding signal (z-score),[6],-0.318
same,glycan array binding signal (z-score),[7],-0.293
same,glycan array binding signal (z-score),[8],0.008
same,glycan array binding signal (z-score),Gal(a1-4)GlcNAc,1.94
same,glycan array binding signal (z-score),Gal(b1-3)Gal(b1-4)GlcNAc,4.22
same,glycan array binding signal (z-score),Gal(b1-3)GalNAc(b1-3)Gal,3.67
same,glycan array binding signal (z-score),[9],4.67
same,glycan array binding signal (z-score),[10],2.83
same,glycan array binding signal (z-score),[11],4.47
same,glycan array binding signal (z-score),[12],1.17
same,glycan array binding signal (z-score),[13],-0.161
same,glycan array binding signal (z-score),[14],3.13
same,glycan array binding signal (z-score),[15],-0.107
same,glycan array binding signal (z-score),[16],-0.064
same,glycan array binding signal (z-score),[17],0.122
same,glycan array binding signal (z-score),[18],-0.345
same,glycan array binding signal (z-score),Gal3S(b1-4)Glc,-0.283
same,glycan array binding signal (z-score),Gal6S(b1-3)GlcNAc6S,4.86
same,glycan array binding signal (z-score),Gal6S(b1-4)Glc,5.05
same,glycan array binding signal (z-score),Gal6S(b1-4)Glc6S,7.26
same,glycan array binding signal (z-score),Gal6S(b1-4)GlcNAc,4.98
same,glycan array binding signal (z-score),Gal6S(b1-4)GlcNAc6S,10.6
same,glycan array binding signal (z-score),GalNAc3S(b1-4)GlcNAc3S,-0.353
same,glycan array binding signal (z-score),GalNAc4S6S(b1-4)GlcNAc,-0.346
same,glycan array binding signal (z-score),Glc(b1-6)Glc,-0.333
same,glycan array binding signal (z-score),GlcA(b1-3)Gal,-0.315
same,glycan array binding signal (z-score),GlcA(b1-3)GlcNAc,-0.346
same,glycan array binding signal (z-score),[19],-0.35
same,glycan array binding signal (z-score),[20],-0.354
same,glycan array binding signal (z-score),[21],-0.295
same,glycan array binding signal (z-score),[22],-0.344
same,glycan array binding signal (z-score),GlcNAc(b1-3)GalNAc,-0.352
same,glycan array binding signal (z-score),Kdn(a2-3)Gal(b1-3)GalNAc,-0.38
same,glycan array binding signal (z-score),Man(a1-3)[Man(a1-6)]Man,-0.287
same,glycan array binding signal (z-score),[23],-0.339
same,glycan array binding signal (z-score),[24],-0.33
same,glycan array binding signal (z-score),[25],-0.322
same,glycan array binding signal (z-score),[26],-0.36
same,glycan array binding signal (z-score),[27],-0.246
same,glycan array binding signal (z-score),[28],-0.309
same,glycan array binding signal (z-score),Neu5Ac(a2-6)GalNAc,-0.343
same,glycan array binding signal (z-score),Neu5Ac(b2-6)GalNAc,-0.346
same,glycan array binding signal (z-score),[29],-0.338
